From PubChem BioAssay
Hits are enriched below; roughly 5.4% of the tested compounds scored in any of these assays.
ALOX12 inhib – qHTS Assay for Inhibitors of 12-hLO (12-human lipoxygenase). purified 12-hLO, xylenol orange hydroperoxide absorbance. AID 1452, 2008. Potency, µM (titrated, usually from 57.1 µM), hits mostly inhibitors. 0.12% of 150,000 active. Polyunsaturated fatty acid lipoxygenase ALOX12 (Homo sapiens), P18054; also: nearly all actives have a fitted effect of over 55% in size
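Lipoxygenase turnover measured by absorbance at 573 and 405 nm after Fe-XO development. Human 12hLO 150 nM, arachidonate 40 uM, pH 7.0 Hepes buffer with detergent; 15 min compound preincubation, 30 min reaction.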
15-hLO-2 inh – qHTS Assay for Inhibitors of 15-hLO-2 (15-human lipoxygenase 2) | Potency, µM (series often up to 57.1 µM), hits mostly inhibitors | purified 15hLO-2, xylenol orange hydroperoxide absorbance | 0.56% of 110,000 active; also: nearly all actives have a fitted effect of over 60% in size
Target sequence (O15296 whole entry, looked up): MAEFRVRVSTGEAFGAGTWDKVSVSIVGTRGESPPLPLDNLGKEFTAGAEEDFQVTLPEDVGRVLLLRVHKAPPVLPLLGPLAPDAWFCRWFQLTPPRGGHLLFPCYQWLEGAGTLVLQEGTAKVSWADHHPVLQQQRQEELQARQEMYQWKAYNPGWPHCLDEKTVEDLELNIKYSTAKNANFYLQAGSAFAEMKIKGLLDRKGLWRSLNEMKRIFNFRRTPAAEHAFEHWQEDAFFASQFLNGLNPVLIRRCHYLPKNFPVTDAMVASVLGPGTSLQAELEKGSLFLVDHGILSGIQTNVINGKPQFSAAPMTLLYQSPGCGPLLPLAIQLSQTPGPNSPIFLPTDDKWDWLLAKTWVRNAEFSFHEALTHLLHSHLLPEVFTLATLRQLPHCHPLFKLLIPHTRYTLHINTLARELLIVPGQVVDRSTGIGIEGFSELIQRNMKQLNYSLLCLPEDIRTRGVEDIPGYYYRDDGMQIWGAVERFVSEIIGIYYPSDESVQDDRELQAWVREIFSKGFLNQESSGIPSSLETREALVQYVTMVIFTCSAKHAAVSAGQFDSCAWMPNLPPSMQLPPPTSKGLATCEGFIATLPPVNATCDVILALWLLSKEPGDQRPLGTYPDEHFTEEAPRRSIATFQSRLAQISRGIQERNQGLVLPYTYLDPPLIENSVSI
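Read-out: hydroperoxide product oxidises ferrous iron, measured as xylenol orange complex via the 573-to-405 nm absorbance ratio after 30 min. Reaction: 50 nM enzyme, 15 min compound preincubation, 45 uM arachidonic acid, 90 min RT, Hepes pH 7.5 with Triton X-100.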
IMPase Li inh – qHTS Assay for Identifying the Cell-Membrane Permeable IMPase Inhibitors: Potentiation with Lithium | AID 1457, 2008 | CHO-M1 cells, IP1 TR-FRET (IP-One), carbachol + lithium | 0.35% of 210,000 active | Potency, µM (series often up to 59.4 µM), hits mostly inhibitors;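 also: IP1 builds up when IMPase is blocked and the TR-FRET signal falls; nearly all actives have a fitted effect of over 50% in size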
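Readout is a homogeneous TR-FRET IP1 immunoassay (Ex 320, Em 665 and 620), where raised cytosolic IP1 lowers signal. Cells were CHO-M1 treated 30 min at 37C with test compounds plus a little lithium; AC50 values came from Hill-equation fitting.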
HPGD block – qHTS Assay for Inhibitors of HPGD (15-Hydroxyprostaglandin Dehydrogenase); Potency, µM, usual class: inhibitors; 15-hydroxyprostaglandin dehydrogenase [NAD(+)] (Homo sapiens), P15428; purified HPGD, NADH fluorescence kinetic, PGE2 substrate; 4.3% of 150,000 active; active = well fitted inhibition curve with a large enough effect, not every such curve was filed as active; inconclusive = small, poorly fitted or top-dose-only effect, or another doubt; inactive = no such curve, though single readings can be large or run the other way
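NADH formation kinetics: reaction with 30 uM PGE2 and 1 mM NAD+ (final), 20 nM enzyme, Tris-HCl pH 8 with Tween 20, after 15 min compound preincubation at room temperature. Fluorescence change, last versus first of five reads.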
PNC inhibitor – High Content Assay for Compounds that inhibit the Assembly of the Perinucleolar Compartment. 3.1% of 140,000 active. activity change (PNC), negative = inhibition, % at 10 µM. PC3M PTB-GFP, PNC prevalence imaging, 16 h; active compounds read low;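 active = readout at or below -70, meaning at least 70% loss of cells showing the perinucleolar compartment, a nuclear body marking cancer cells; inconclusive = readout between -30 and a set limit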
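PC3M cells stably expressing PTB-GFP, 750–1000 cells/well, treated 16 h at 37 °C with compound (23 nl of library stock), in duplicate. After paraformaldehyde fixation and Hoechst stain, imaged at 20x; PNC prevalence scored by image analysis.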
IMPase inh – qHTS Assay for Identifying the Cell-Membrane Permeable IMPase Inhibitors. CHO-M1 cells, IP1 accumulation, HTRF TR-FRET ratio. inhibition (IP1 accumulation), % at 46.1 µM. Inositol monophosphatase 1 (Rattus norvegicus), P97697. AID 901, 2007. 120,000 tested, under 10 active; active = well fitted curve in the direction sought with a large enough effect in the signal ratio, not every such curve was filed as active; inconclusive = small, poorly fitted or top-dose-only effect, or a change in a side signal; inactive = no such curve, though single readings can be large or run the other way; the % refers to the signal ratio;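 also: cells stimulated with carbachol in lithium chloride buffer; higher means more IMPase inhibition seen as more IP1 and lower FRET ratio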
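Carbachol-driven Gq signalling in CHO-M1 cells (2000/well) generates IP1. Compounds that block IMPase raise IP1 and so reduce the FRET signal from Eu-anti-IP1 and d2-IP1 after a 10 min room-temperature lysis.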
A number is an active result; 0 = inactive; ? = inconclusive; - = no result shown; [ ] = dose if it differs, or a comment. Unless noted, calls follow the shape of the dose curve; as a rule, active = well fitted curve in the direction sought with a large enough effect; inconclusive = small, poorly fitted or top-dose-only effect, or another doubt; inactive = no such curve, though single readings can be large; an effect the other way counts as inactive or inconclusive.

SMILES	ALOX12 inhib	15-hLO-2 inh	IMPase Li inh	HPGD block	PNC inhibitor	IMPase inh
CC1=CC(C)(C)Nc2ccc(OC(=O)CN3C(=O)c4ccccc4C3=O)cc21	0	-	0	?	0	-
O=C(Nc1ccccc1C(=O)N1CCCC1)c1ccccc1	0	-	0	0	-118.9	0
S=C(Nc1ccccn1)c1ccccn1	0	0	0	8.9µM	0	0
CC(=O)OCC(=O)NCc1ccc2c(c1)OCO2	0	0	0	20µM	?	0
O=C(COc1ccccc1)N(Cc1ccco1)C1CCS(=O)(=O)C1 (centres undefined)	0	0	0	0	0	0
CC1CCCN(C(=O)CSc2nc3ccccc3o2)C1 (centres undefined)	0	0	0	13µM	0	0
CC1CCCC(C)N1C(=O)c1cc(-c2cccs2)on1 (centres undefined)	0	-	0	14.1µM	0	0
CC(C)(C)c1ccc(-c2nc(C=O)c3ccccn23)cc1	0	0	0	0	0	0
COc1ccc(-c2cc(-c3cc(C)ccc3O)[nH]n2)cc1	-	-	0	-	-	-
COc1ccc(NS(=O)(=O)c2ccc3oc(SC4CCOC4=O)nc3c2)cc1 (centres undefined)	0	0	0	32µM	0	0
O=C(c1cc(-c2ccc(F)cc2)on1)N1CCCC1	0	0	-	-	0	0
COc1cc2c(cc1OC)C1=C(C#N)CCC(=NC(=O)c3ccc(Cl)cc3)N1CC2	0	-	0	14.1µM	0	0
COc1cc(CNn2nnnc2N)cc(Br)c1OCc1c(Cl)cccc1Cl	0	0	0	15.8µM	0	0
CCOC(=O)C1(c2csc(N)n2)COC(=O)C1 (centres undefined)	0	0	0	0	0	0
COc1ccc2[nH]c(=S)[nH]c2c1	0	0	0	28µM	0	0
CN1CCN(C(=O)NC2CCCCC2)CC1	0	-	0	0	?	0
CC(C)Oc1ccc(CNC(=O)CC(c2ccccc2)c2cc(Cl)ccc2O)cc1 (centres undefined)	0	0	0	0	0	0
COc1ccccc1/C=C1\SC(=O)N(CCC(=O)NNC(=O)c2ccccc2Cl)C1=O	0	0	0	0	-93	0
Cc1ccc(N2CC(C(=O)N/N=C/c3cccc([N+](=O)[O-])c3)CC2=O)cc1 (centres undefined)	0	0[11.4 µM]	0	0	-82.9	?
O=C(NC(=S)Nc1ccc(S(=O)(=O)N2CCCCC2)cc1)c1cccs1	0	-	0	0	0	-
COC(=O)c1ccc(C)c(NS(=O)(=O)c2ccc3c(c2)OCCO3)c1	0	0	0	0	-112	0
Cn1cccc1C(=O)N1CCC[C@@]2(CCN(C(c3ccccc3)c3ccccc3)C2)C1	0	0	0	0	-	-
COCCn1c(=O)cnc2cnc(OC)nc21	-	0	0	-	-	-
O=C(NCC1CCCO1)c1ccc(COc2ccc(F)cc2)o1 (centres undefined)	0	0	0	25µM	0	0
CC(C)c1ccc(NC(=O)C2CCCN(S(=O)(=O)c3cnc[nH]3)C2)cc1 (centres undefined)	0	0	0	0	0	0
SMILES	ALOX12 inhib	15-hLO-2 inh	IMPase Li inh	HPGD block	PNC inhibitor	IMPase inh
CCO/N=C/C1=C(O)C(C(=O)OC)C(C)(C)CC1=O (centres undefined)	-	-	0	-	-	-
N#Cc1c(NC(=O)c2cnccn2)sc2c1CCCC2	0	-	0	28µM	0	-
O=C(Nc1cccc(C(F)(F)F)c1)c1cc2nc(-c3ccccc3)cc(C(F)(F)F)n2n1	-	-	-	-	-	0
COc1ccc([N+](=O)[O-])cc1NC(=O)C(C)OC(=O)/C=C/c1ccco1 (centres undefined)	0	-	0	28µM	0	-
Cc1nonc1C(=O)N/N=C/c1ccc(O)c(O)c1	0	-	0	32µM	0	0
O=C(Cn1cnc2c(nnn2Cc2ccc(Cl)cc2)c1=O)NCc1ccco1	0	-	0	16µM	0	0
